In the assay the target is T1, CRBN, Q96SW2.
T1 chain: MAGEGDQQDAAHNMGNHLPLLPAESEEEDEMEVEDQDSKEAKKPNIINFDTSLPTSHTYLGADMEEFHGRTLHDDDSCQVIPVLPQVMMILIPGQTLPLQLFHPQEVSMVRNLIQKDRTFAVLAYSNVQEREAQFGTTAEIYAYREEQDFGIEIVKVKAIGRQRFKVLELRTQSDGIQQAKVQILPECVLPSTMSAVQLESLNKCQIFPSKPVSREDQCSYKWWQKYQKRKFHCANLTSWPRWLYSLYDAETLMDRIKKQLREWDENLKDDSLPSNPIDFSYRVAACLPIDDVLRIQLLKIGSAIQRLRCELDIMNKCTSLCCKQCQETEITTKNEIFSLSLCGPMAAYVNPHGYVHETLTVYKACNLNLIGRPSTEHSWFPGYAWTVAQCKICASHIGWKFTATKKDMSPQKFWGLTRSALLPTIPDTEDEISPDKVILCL
The assay is described as follows: log2 fold change of degron read counts, EGFP-low vs EGFP+ sorted cells (limma voom), compound-induced degradation; higher = more compound-induced degradation of the degron-EGFP fusion; degrons are variants of IKZF1/3 zinc finger 2; compound dose not given here. As to conditions: Jurkat, 18 h. The protocol:
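Pooled library of 8380 IKZF3 ZF2 degron mutants (positions 146-167 varied within the IKZF3 130-189 degron; only the varied core is printed, flanks not printed) fused to EGFP with IRES-mCherry, lentivirally expressed in Jurkat cells. mCherry+ cells were treated with one IMiD compound for 18 h (dose not stated) and FACS-sorted into EGFP-low and EGFP+ populations. Degron sequences were counted by NGS, and log2FC (EGFP-low vs EGFP+) was estimated by limma voom over 3 biological replicates.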

The mark [1] stands for this setting: compound: compound 19 (5-tert-butyl-thalidomide).
[2] abbreviates: compound: compound 22 (5-morpholino-thalidomide).
Where [3] appears, read: compound: compound 33 (diphenyl IMiD analogue).

Experimental findings from the supplement of paper PMC12645437, “Orthogonal IMiD-Degron Pairs Induce Selective Protein Degradation in Cells” (ACS Chemical Biology, 2025) are described below.

Whole data set: some 8,300 sequences, median “log2 fold change of degron read counts, EGFP-low vs EGFP+ sorted cells (limma voom), compound-induced degradation” near -1.1, cut for the highest 2% near 3.2. What follows is part of a selection rich in the highest values, with near analogues and random picks from the rest.
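Also: pooled lentiviral library of zinc finger degron-EGFP fusions in mCherry-positive Jurkat cells, FACS-sorted after compound exposure, with degron abundance counted by next-generation sequencing.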

On to FACNICGAWFTQKGNLLRHIKL [46F_47A_49N_50I_52G_53A_54W_55F_67L_, Q9UKT9], for which the “log2 fold change of degron read counts” value is -0.878 under setting [1], -0.37 under setting [2], -0.973 under setting [3] and -1.22 (compound: thalidomide).
In the same order, the values of FECNQCGRSFTQKGNLLRHIKL [46F_47E_49N_50Q_52G_53R_54S_55F_67L_, Q9UKT9] are -2.91, -4.04, -3.77 and -2.98.
With LMCNQCGFPCTQKGNLLRHIKL [46L_47M_49N_50Q_52G_53F_54P_55C_67L_, Q9UKT9], the “log2 fold change of degron read counts” value was -2.18 under setting [1], -2.49 under setting [2], -1.64 under setting [3] and -1.76 (compound: thalidomide).
In the same order, the values of FECEICGHSFTQKGNLLRHIKL [46F_47E_49E_50I_52G_53H_54S_55F_67L_, Q9UKT9] are -3.4, -3.98, -3.41 and -3.14.
Turning to FSCDVCGAVFTQKGNLLRHIKL [46F_47S_49D_50V_52G_53A_54V_55F_67L_, Q9UKT9], the “log2 fold change of degron read counts” value is -0.211 under setting [1], -0.318 under setting [2], 1.04 under setting [3] and -0.804 (compound: thalidomide).
Take FSCPICGRVFTQKGNLLRHIKL [46F_47S_49P_50I_52G_53R_54V_55F_67L_, Q9UKT9]: the “log2 fold change of degron read counts” value runs as follows: under setting [1], -0.277; under setting [2], -0.0789; under setting [3], 1.53; (compound: thalidomide) 0.556.
Consider FMCEICGHFFTQKGNLLRHIKL [46F_47M_49E_50I_52G_53H_54F_55F_67L_, Q9UKT9], for which the “log2 fold change of degron read counts” value under setting [1] was -3.03, the “log2 fold change of degron read counts” value under setting [2] is -3.09, the “log2 fold change of degron read counts” value under setting [3] was -2.32 and the “log2 fold change of degron read counts” value (compound: thalidomide) was -3.02.
For the sequence FACEICGALFTQKGNLLRHIKL [46F_47A_49E_50I_52G_53A_54L_55F_67L_, Q9UKT9], the “log2 fold change of degron read counts” value is 2.71 under setting [1], 0.321 under setting [2], 0.174 under setting [3] and -0.494 (compound: thalidomide).
With FDCEICGALFTQKGNLLRHIKL [46F_47D_49E_50I_52G_53A_54L_55F_67L_, Q9UKT9], the “log2 fold change of degron read counts” value is, setting by setting: under setting [1], -0.733; under setting [2], -1.67; under setting [3], 0.189; (compound: thalidomide) -0.124.
For FLCEICGALFTQKGNLLRHIKL [46F_47L_49E_50I_52G_53A_54L_55F_67L_, Q9UKT9], the “log2 fold change of degron read counts” value by setting is: under setting [1], -0.92; under setting [2], -1.27; under setting [3], 0.77; (compound: thalidomide) 1.46.
With FQCEICGALFTQKGNLLRHIKL [46F_47Q_49E_50I_52G_53A_54L_55F_67L_, Q9UKT9], the “log2 fold change of degron read counts” value is, setting by setting: under setting [1], -1.22; under setting [2], 1.46; under setting [3], 1.74; (compound: thalidomide) 3.53.
As to FFCEICGALFTQKGNLLRHIKL [46F_47F_49E_50I_52G_53A_54L_55F_67L_, Q9UKT9], the “log2 fold change of degron read counts” value amounted to 3.18 under setting [1], 2.91 under setting [2], 1.74 under setting [3] and 0.646 (compound: thalidomide).
In the same order, the values of FYCEICGALFTQKGNLLRHIKL [46F_47Y_49E_50I_52G_53A_54L_55F_67L_, Q9UKT9] are 3.29, 3.38, 2.38 and 0.365.
The corresponding values for FGCEQCGAKFTQKGNLLRHIKL [46F_47G_49E_50Q_52G_53A_54K_55F_67L_, Q9UKT9] are 0.32, -2.26, -2.15 and -0.779.
As for FLCPVCGAEFTQKGNLLRHIKL [46F_47L_49P_50V_52G_53A_54E_55F_67L_, Q9UKT9], the “log2 fold change of degron read counts” value is, setting by setting: under setting [1], -0.14; under setting [2], -1.09; under setting [3], 1.21; (compound: thalidomide) 1.24.
The corresponding values for FCCPQCGANFTQKGNLLRHIKL [46F_47C_49P_50Q_52G_53A_54N_55F_67L_, Q9UKT9] are -0.811, -1.28, 0.128 and -0.853.
Regarding FMCNQCGHWFTQKGNLLRHIKL [46F_47M_49N_50Q_52G_53H_54W_55F_67L_, Q9UKT9], the “log2 fold change of degron read counts” value reads like this: under setting [1], -2.24; under setting [2], -2.49; under setting [3], -2.26; (compound: thalidomide) -2.73.
Regarding FDCNQCGANFTQKGNLLRHIKL [46F_47D_49N_50Q_52G_53A_54N_55F_67L_, Q9UKT9], the “log2 fold change of degron read counts” value by setting is: under setting [1], -2.41; under setting [2], -2.24; under setting [3], -2.07; (compound: thalidomide) -2.31.
In the same order, the values of FNCEICGARFTQKGNLLRHIKL [46F_47N_49E_50I_52G_53A_54R_55F_67L_, Q9UKT9] are 2.49, 0.909, -0.686 and 0.645.
In the same order, the values of FKCEICGARFTQKGNLLRHIKL [46F_47K_49E_50I_52G_53A_54R_55F_67L_, Q9UKT9] are -1.5, -3.6, -3.25 and -1.17.
Regarding FGCEICGARFTQKGNLLRHIKL [46F_47G_49E_50I_52G_53A_54R_55F_67L_, Q9UKT9], the “log2 fold change of degron read counts” value runs as follows: under setting [1], 3.15; under setting [2], 2.26; under setting [3], -0.576; (compound: thalidomide) 1.48.
The corresponding values for FCCEICGARFTQKGNLLRHIKL [46F_47C_49E_50I_52G_53A_54R_55F_67L_, Q9UKT9] are 3.25, 3.01, 1.66 and 3.08.
The corresponding values for FSCEICGALFTQKGNLLRHIKL [46F_47S_49E_50I_52G_53A_54L_55F_67L_, Q9UKT9] are 0.851, 0.0276, 2.41 and -0.115.
As to FSCEICGARFTQKGNLLRHIKL [46F_47S_49E_50I_52G_53A_54R_55F_67L_, Q9UKT9], the “log2 fold change of degron read counts” value reads like this: under setting [1], 3.25; under setting [2], 2.89; under setting [3], 0.489; (compound: thalidomide) 2.12.
Regarding FDCPICGREFTQKGNLLRHIKL [46F_47D_49P_50I_52G_53R_54E_55F_67L_, Q9UKT9], the “log2 fold change of degron read counts” value under setting [1] was -1.43, the “log2 fold change of degron read counts” value under setting [2] is -1.65, the “log2 fold change of degron read counts” value under setting [3] was -0.206 and the “log2 fold change of degron read counts” value (compound: thalidomide) is 0.273.
In the same order, the values of FQCPICGHKFTQKGNLLRHIKL [46F_47Q_49P_50I_52G_53H_54K_55F_67L_, Q9UKT9] are -1.95, -1.73, -1.82 and 0.342.
In the same order, the values of FDCDICGATFTQKGNLLRHIKL [46F_47D_49D_50I_52G_53A_54T_55F_67L_, Q9UKT9] are -0.229, -1.86, -1.66 and -1.78.
In the same order, the values of FICNQCGAGFTQKGNLLRHIKL [46F_47I_49N_50Q_52G_53A_54G_55F_67L_, Q9UKT9] are -2.57, -1.54, -0.787 and -0.966.
